# Measurements published in publication PMC11062922 (Nature Chemical Biology, 2023).
# How the values were obtained:
# Conditions in all cases: read-out: apparent Kd; compound concentrations:100 nM and 1000 nM (sheet 'Lestaurtinib' of Supplementary Table 1),run:Lestaurtinib_02487_R1,Plate:MR012; n = 1
# SRC = test system: SRC
# TAOK1 = test system: TAOK1
# TEC = test system: TEC
# ULK1 = test system: ULK1
substance,measurement,setting,value
Lestaurtinib,potency estimated from few doses,SRC,618 nM
same,potency estimated from few doses,TAOK1,1530 nM
same,potency estimated from few doses,TEC,895 nM
same,potency estimated from few doses,ULK1,549 nM
